High-throughput results deposited in PubChem BioAssay by National Center for Advancing Translational Sciences (NCATS).
Pf growth 96h: inhibits malaria parasite growth, 96 h; 320,000 compounds, 6.9% hits; P. falciparum luciferase reporter growth, 96 h; Potency, µM (highest dose often 28.7 µM), for the others: at the top dose activity change, negative = inhibition, actives largely listed as inhibitors; note: potency is the fitted concentration of half-maximal effect; % is set by controls: 0 for no effect and ±100 for the full control effect
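Parasite growth measured via integrated firefly luciferase reporter in P. falciparum. Infected erythrocytes at 2% hematocrit, 0.05% parasitemia final were treated 96 hours at 37 C under 5% CO2, and luminescence was read.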
Shiga toxin inh: inhibitors of Shiga toxin in Vero cells | 290,000 compounds, 9.2% hits | inhibition, % at 38.7 µM | Vero cells, Shiga toxin protein synthesis inhibition reporter; in the data active = inhibition mostly above about 28%, no sharp cut-off; inactive = mostly below about 43%; note: 0% is about no effect
CHX counter: counter-screen for Shiga toxin inhibitors: cycloheximide protein synthesis inhibition. cell reporter, cycloheximide protein synthesis inhibition counterscreen. max response, %. 300,000 compounds, 12% hits; in the data active = max response mostly above about 13%, no sharp cut-off; inactive = mostly below about 14%; note: read at 38.3 µM for the half of the compounds with a filed dose; 0% is about no effect
Pf growth 48h: P. falciparum growth inhibition at 48 hours (one generation) | 310,000 compounds, 5.9% hits | P. falciparum luciferase growth in erythrocytes, 48 h | Potency, µM (titrated, usually from 28.7 µM), for the others: at the top dose activity change, negative = inhibition, actives largely listed as inhibitors; note: potency is the fitted concentration of half-maximal effect; % is set by controls: 0 for no effect and ±100 for the full control effect
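Luciferase-expressing P. falciparum in infected erythrocytes (2% hematocrit, 0.1% parasitemia final) in RPMI 1640/0.5% Albumax were exposed to compound for 48 hours at 37 C, 5% CO2; growth read as luminescence.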
AMA1 RON2 block: AMA1-RON2 (P. falciparum) interaction inhibition | AlphaScreen AMA1-biotinylated RON2 peptide binding | Potency, µM (highest dose often 58.2 µM), for inactives: top-dose activity change, negative = inhibition, usual class: inhibitors | 360,000 compounds, 0.2% hits;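 note: potency is the fitted concentration of half-maximal effect; 0% = vehicle wells and -100% = peptide control; nearly all actives have a fitted effect of over 45% in size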
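AMA1 (3D7) with his tag at 25 nM final met compounds first, then biotinylated RON2 peptide at 25 nM; detection used donor plus acceptor beads, 10 µg/mL apiece, read by AlphaScreen after 30 min at room temperature.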
SARS PLP yeast: blocks SARS-CoV papain-like protease in a yeast assay. S. cerevisiae expressing SARS-CoV PLpro, growth rescue. AID 485353. Potency, µM (titrated, usually from 32.9 µM), for inactives: at the top dose activity, positive = growth rescue, hits mostly activators. 330,000 compounds, 0.19% hits; calls by dose curve; note: potency is the fitted concentration of half-maximal effect; 0% is about no effect; nearly all actives have a fitted effect of over 55% in size
The depositor's hits bear a star; u = inconclusive; x = no result shown; [ ] = dose if it differs, or a comment. This is a sample that favours compounds with a hit; in the whole collection about 19% have one here. Unless noted, calls come from the whole dose curve; as a rule, active = well fitted curve in the direction sought with a large enough effect; inconclusive = small, poorly fitted or top-dose-only effect, or another doubt; inactive = no such curve, though single readings can be large; an effect the other way counts as inactive or inconclusive.

SMILES | Pf growth 96h | Shiga toxin inh | CHX counter | Pf growth 48h | AMA1 RON2 block | SARS PLP yeast
CCOc1ccc2nc(NC(=O)Nc3ccccc3)sc2c1 | -1.1% | 89.3 | 21.5* | x | -2.0% | -5.7%
COCC(C)NCc1ccc(OC)c(Br)c1 (stereo not drawn) | 11.7µM* | -16.5 | -5.0 | -28.9% | -20.5% | -0.8%
O=C(Nc1ncccc1O)c1ccc(S(=O)(=O)Nc2ccccc2)cc1 | u | x | x | 0.828µM* | 89.0% | 0.3%
Cc1c(NC(=O)CSc2ccccc2Cl)c(=O)n(-c2ccccc2)n1C | 15.1% | -4.4 | 4.8 | 9.4% | 8.3% | 4.6%
CN(c1cc(=O)n2ccccc2n1)C1CCCCC1 | u | 24.0 | 24.3* | u | 5.6% | 8.5%
Cc1ccccc1-c1cc(C(=O)NCC2CC2)nn1CC1CC(c2cccc([N+](=O)[O-])c2)=NO1 (stereo not drawn) | 2.62µM* | x | x | 5.22µM* | -11.0% | 1.6%
O=C(/C=C/c1ccco1)c1cccnc1 | u | -4.5 | 5.4 | x | -29.9% | -0.5%
CCC(=O)N1CCCC1(C)C(=O)Nc1ccc2nc(C)ccc2c1 (stereo not drawn) | x | x | x | x | -5.4% | x
Cc1ccc(-n2ncc3c(=O)n(CC(=O)N(C)C)cnc32)cc1C | u | 29.3 | 13.7* | -2.7% | 1.8% | -2.1%
O=C(Nc1ccc(N2CCN(C(=O)c3ccccc3)CC2)c(Cl)c1)c1ccc(Br)o1 | 60.1% | 13.7 | -2.3 | 10.4µM* | 11.1% | -13.1%
CCOC(=O)C(=O)Nc1ccccc1C(=O)Nc1ccc(OC)cc1 | 0.0% | 23.3 | 7.1 | x | 6.6% | 7.1%
CCc1ccc2[nH]c(=O)c(CN(Cc3ccccc3)Cc3nnnn3Cc3ccco3)cc2c1 | 7.6% | 71.6* | 24.4* | 9.28µM* | -3.4% | 1.1%
CCOC(=O)c1c(C)[nH]c(C(=O)N2CCCC(C(=O)c3ccccc3OC)C2)c1C (stereo not drawn) | 19.2% | 27.0 | 11.6* | u | -12.9% | -0.1%
Cc1ccc(S(=O)(=O)/N=C(\CCl)N2CCOCC2)cc1 | u | 1.2 | -1.6 | 13.1µM* | 2.7% | -33.7%
CCOC(=O)c1cc(-c2ccc(OC)cc2OC)nn1-c1ccc(C(=O)O)cc1 | u | 5.2 | 20.6* | -16.6% | 3.1% | 0.7%
COC(=O)c1sc2nc(C)nc(SCC(=O)C(C)(C)C)c2c1C | u | 52.4 | 37.6* | -4.3% | -7.3% | -8.0%
COc1ccc(OC)c(C(=O)N2CCC(n3nccc3NC(=O)CC(C)C)CC2)c1 | 7.6% | 9.2 | 5.0 | -15.7% | -7.4% | 2.6%
COc1ccc(C2=Cc3ccccc3C(CC(=O)C3CC3)N2c2ccc(-c3cc(OC)c(OC)c(OC)c3)cc2)cc1 (stereo not drawn) | x | x | x | x | 9.6% | x
COc1cc(SC)ccc1C(=O)OC(C)C(=O)Nc1ccc(NC(C)=O)cc1 (stereo not drawn) | 18.2% | 10.3 | -3.2 | 7.3% | -13.0% | -0.5%
CC(=O)c1sc(-c2ccccc2)cc1NS(=O)(=O)c1ccccc1 | 0.9% | 10.0 | 3.2 | 6.8% | -19.3% | 0.5%
Oc1ccc(-c2cn3c(n2)SCC3)cc1 | 6.5% | 20.0 | 12.7 | x | -10.2% | 2.3%
COc1ccccc1CNC(=O)c1oc2ccc(S(=O)(=O)N3CCCC3)cc2c1C | 209.2% | 12.2 | 9.4 | 2.94µM* | -10.8% | 3.2%
CCOC(=O)c1sc2nc(C)nc(SCC(=O)NC3CCS(=O)(=O)C3)c2c1C (stereo not drawn) | u | 11.0 | 6.3 | -19.9% | -1.1% | -6.1%
c1ccc2c(c1)[nH]c1nc(SCCN3CCOCC3)nnc12 | u | 26.7 | 13.4* | u | 0.0% | 2.1%
CN(CC(=O)Nc1ccccc1Cl)C(=O)c1ccc(COc2ccccc2)cc1 | 16.1% | x | x | -12.4% | -2.2% | -5.9%
SMILES | Pf growth 96h | Shiga toxin inh | CHX counter | Pf growth 48h | AMA1 RON2 block | SARS PLP yeast
CN(CC(=O)Nc1ccc(F)c(F)c1F)C(=O)/C=C/c1ccco1 | x | x | x | x | 7.2% | -16.7%
C[C@@]12C(=O)Nc3cc(F)c(F)cc3C(=O)N1[C@H]1c3cc(Cl)ccc3OC[C@@H]1[C@@H]2c1ccccc1 | x | x | x | x | 4.4% | 0.8%
Cc1ccc(C2=NN(S(C)(=O)=O)C(c3ccc4nccnc4c3)C2)cc1 (stereo not drawn) | 63.1% | 46.0* | 18.6* | 99.5% | -7.4% | 5.5%
COc1cc(/C=C/C(=O)c2ccc3c(c2)OCCO3)cc(Br)c1OCC(=O)N(C)C | u | -16.0 | -9.7 | u | -2.9% | -7.2%
Oc1ccccc1-c1cc(-c2ccco2)[nH]n1 | -10.3% | 133.7* | 46.5* | x | 33.0% | -37.2%
C#C[C@]1(O)CCC2C3CCC4=Cc5oncc5CC4(C)C3CCC21C (stereo partly drawn) | x | x | x | x | -6.3% | x
CC(=O)N1CCN(c2ccc(NCc3ccc4c(c3)OCO4)cc2)CC1 | 187.5% | -1.0 | 8.8 | -29.4% | 0.5% | -5.6%
c1ccc(CCCN2CCOCC2)cc1 | u | -8.5 | -3.9 | -2.6% | -26.4% | 4.5%
CC[C@]1(C(=O)OC)[C@H]2C(=O)N(C)C(=O)[C@H]2[C@H]2CN=C(SCc3ccc(OC)cc3)N21 | x | x | x | x | 29.0% | 5.2%
CSc1ccc(-c2nc(CSCC(=O)NC3CC3)c(C)o2)cc1 | 10.5% | 26.9* | 19.7* | -15.1% | -10.6% | 10.6%
CCN(CC)C1CCCCC1NS(=O)(=O)c1ccc(Cl)cc1 (stereo not drawn) | u | 11.5 | -1.4 | -14.9% | 3.3% | 0.9%
COc1ccc(CN(C(=O)c2snc(C(N)=O)c2N)C(CC(C)C)C(=O)NC2CCCCC2)cc1 (stereo not drawn) | u | 4.8 | -4.2 | 11.7µM* | 18.6% | -3.6%
O=C1Cc2ccccc2Sc2ccccc21 | 41.5% | -10.4 | 5.4 | 49.7% | -1.1% | -3.0%
CN1CCN(CCCN2c3ccccc3Sc3ccc(S(=O)(=O)N(C)C)cc32)CC1 | 3.61µM* | x | x | 13.1µM* | -9.8% | x
Cc1ccc(C)c(N2CCN(S(=O)(=O)c3ccc4c(c3)NC(=O)CO4)CC2)c1 | 13.1µM* | -6.5 | -10.6 | -9.7% | 0.3% | -3.6%
FC(F)C(F)(F)C(F)(F)C(F)(F)c1cc(-c2ccccc2)n[nH]1 | 1.3% | 72.9 | 22.2* | 18.5% | 3.2% | -7.2%
N#CCSc1nc2c(cc1C#N)CCCC2 | x | 57.2 | 30.4* | 47.0% | 19.1% | -16.3%
Cc1ccc(NC(=O)c2ccc(-c3nn(C)c(=O)c4ccccc34)cc2)cc1 | 10.4µM* | -10.1 | -4.5 | x | 9.9% | 3.9%
Cc1sc2nc(C3CC3)nc(N3CCN(S(=O)(=O)c4ccc(F)cc4)CC3)c2c1C | 15.8% | -14.7 | -2.5 | 10.4µM* | 0.0% | -0.3%
COc1cc(OC)c(NC(=O)c2ccc3c(SCC(=O)O)c4c(nc3c2)CCCC4)cc1Cl | 226.2% | -11.5 | -3.1 | 5.22µM* | -2.4% | -0.2%
CCOCCCN(C(=O)c1snc(C(N)=O)c1N)C(C(=O)NC1CCCC1)c1ccc(OC)cc1 (stereo not drawn) | 5.4% | -2.7 | 0.8 | 8.28µM* | -1.8% | 0.2%
COC(=O)C(C)Oc1ccc2c(c1)O/C(=C\c1ccco1)C2=O (stereo not drawn) | 3.0% | 71.1* | 36.7* | 7.3% | -16.8% | -8.1%
C/C(=N\NC(=O)c1c(Cl)cnn1C)c1cccc(NC(=O)COc2ccccc2)c1 | -22.3% | 23.7 | 16.4* | -10.4% | u | -5.6%
N#Cc1c(-c2ccccc2)ccnc1N1CCOCC1 | 3.6% | 29.8 | 11.5 | -16.8% | -1.4% | 1.1%
